This passage reports growth results from PubChem BioAssay (NCI).

Among the test systems are NCI-H23 lung; NCI-H226 lung; HOP-62 NSCLC; NCI-H460 lung; HOP-92 NSCLC; NCI-H522 lung; A549/ATCC NSCLC; 786-0 renal; COLO 205 colon.
Assay in all cases: NCI-60 one-dose screen, 48 h (100 = growth as untreated, 0 = no growth, -100 = all killed)
Common to all, as to details: 10 µM

This is part of a sample that, as a whole, favours compounds with a hit. Of some 83,000 tested, about 20% had one in any assay.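 Growth was measured after 48 h exposure to one concentration of compound in 96-well plates. Values under 10 count as active.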 Unmarked numbers belong to inactive results. Active and inactive are the calls of the source.

On to `NS(=O)(=O)c1ccc(N2N=C(c3ccccc3)CCC2=O)cc1`, for which the growth in the test on NCI-H23 lung was 95.4%; with NCI-H226 lung, 120%; in the test with HOP-62 NSCLC, 95.8%; in the test on NCI-H460 lung it was 102%; in the test with HOP-92 NSCLC, 97.7%; in the test with NCI-H522 lung it was 85.7%. Further, the growth with A549/ATCC NSCLC is 93.6%; in the test with 786-0 renal, 82.7%; in the test on COLO 205 colon, 156%.

`Cc1c[nH]c(=O)n(Cc2nnc(CCC(=O)c3nc4ccccc4[nH]3)o2)c1=O`: the growth in the test on NCI-H23 lung is 36.9%; in the test on NCI-H226 lung it was 31.7%; in the test with HOP-62 NSCLC, 17.7%; in the test with NCI-H460 lung it was 9.27% (active); in the test on HOP-92 NSCLC, 53.2%; in the test on NCI-H522 lung, 12.7%. In addition, the growth was 21.1% with A549/ATCC NSCLC, 28.7% in the test on 786-0 renal and -32.7% (active) in the test with COLO 205 colon.

With `CC(C)(C)OC(=O)N1CCc2c(sc3ncnc(N/N=C/c4cccc5ccccc45)c23)C1`, the growth with NCI-H23 lung is 12.9%; in the test on NCI-H226 lung, 31%; in the test with HOP-62 NSCLC it was 27.8%; in the test on NCI-H460 lung, 4.98% (active); with HOP-92 NSCLC, 25.6%; in the test on NCI-H522 lung, 16%. The growth in the test on A549/ATCC NSCLC was 23.8%; in the test with 786-0 renal it was 16.9%; in the test on COLO 205 colon, 13.8%.

With `Cc1ccc(S(=O)(=O)N/N=C2\CCCc3ccccc32)cc1`, the growth was 87.1% in the test with NCI-H23 lung; 90.9% in the test on NCI-H226 lung; 108% in the test with HOP-62 NSCLC; 96.7% in the test with NCI-H460 lung; 99.5% with HOP-92 NSCLC; 103% with NCI-H522 lung. Also, the results for the growth in the test on A549/ATCC NSCLC, with 786-0 renal and in the test on COLO 205 colon were 101%, 116% and 115%, respectively.

In the case of `COc1cc(Cc2cc(-c3ccccc3)n[nH]c2=O)cc(OC)c1OC`, the growth with NCI-H23 lung is 65.5%; with NCI-H226 lung, 68.5%; in the test with HOP-62 NSCLC, 73%; with NCI-H460 lung, 44.5%; with HOP-92 NSCLC, 35.8%; with NCI-H522 lung, 52.9%. Moreover, the growth in the test with A549/ATCC NSCLC was 53.5%; in the test on 786-0 renal it was 74.3%; in the test on COLO 205 colon it was 56.3%.

For `COc1cc(C2CC(c3ccccc3)=NN2C(C)=O)cc(OC)c1OC` (stereo unspecified), the growth is 64.1% in the test on NCI-H23 lung; 82.1% in the test with NCI-H226 lung; 68.2% in the test with HOP-62 NSCLC; 15.5% in the test on NCI-H460 lung; 76.1% in the test with HOP-92 NSCLC; 7.46% (active) in the test on NCI-H522 lung. Further, the growth in the test on A549/ATCC NSCLC is 54.7%; in the test on 786-0 renal it was 62.2%; in the test on COLO 205 colon, 35.3%.

Consider `C[n+]1c2ccccc2nc2ccccc21`, for which the growth in the test with NCI-H23 lung was -9.78% (active); with NCI-H226 lung, 42.2%; with HOP-62 NSCLC it was -18.8% (active); with NCI-H460 lung it was 17.3%; with HOP-92 NSCLC, -10.7% (active); in the test on NCI-H522 lung, -39.4% (active). For the same compound, the growth is 24.1% in the test with A549/ATCC NSCLC, 10.9% in the test on 786-0 renal and -25.3% (active) in the test with COLO 205 colon.

As for `Cc1ccc(NCCNCC(C)(C)O)c2c(=O)c3ccc(Cl)cc3sc12`, the growth in the test on NCI-H23 lung is 52%; in the test on NCI-H226 lung, 76.6%; with HOP-62 NSCLC, 80.1%; in the test with NCI-H460 lung, -73.7% (active); in the test on HOP-92 NSCLC it was 21%; with NCI-H522 lung it was 49.4%. Also, the growth is -42.9% (active) in the test with A549/ATCC NSCLC, 54% with 786-0 renal and -79.2% (active) in the test on COLO 205 colon.

For `CCOC(=O)c1cc(C(=O)c2cc(OC)c(OC)c(OC)c2)n2c1ccc1c3cccnc3ccc12`, the growth in the test with NCI-H23 lung is 77.4%; in the test on NCI-H226 lung it was 82.3%; with HOP-62 NSCLC, 61.9%; in the test with NCI-H460 lung, 82.2%; with HOP-92 NSCLC, 55.5%; in the test on NCI-H522 lung, 22.8%. The growth with A549/ATCC NSCLC was 64%; in the test on 786-0 renal, 78.5%; with COLO 205 colon, 36.6%.

As for `COc1ccc2nc3cc(Cl)ccc3c(N)c2c1`, the growth with NCI-H23 lung was -93.9% (active); with NCI-H226 lung it was 36.7%; with HOP-62 NSCLC, -94.3% (active); in the test with NCI-H460 lung it was -75.2% (active); with HOP-92 NSCLC, 91.3%; in the test with NCI-H522 lung, -75.8% (active). In addition, the growth in the test with A549/ATCC NSCLC was -73% (active); with 786-0 renal, -98.9% (active); in the test on COLO 205 colon, -87.6% (active).

As for `CNS(=O)(=O)Oc1ccc(-c2ccc3occc3c2)cc1`, the growth is 95.1% in the test with NCI-H23 lung; 93.8% in the test with NCI-H226 lung; 102% in the test with HOP-62 NSCLC; 104% in the test with NCI-H460 lung; 91.8% in the test with HOP-92 NSCLC; 84% in the test with NCI-H522 lung. Besides, the growth was 93.3% in the test with A549/ATCC NSCLC, 99.1% with 786-0 renal and 111% with COLO 205 colon.

In the case of `COc1ccc(-c2cc(-c3ccccc3)nc(SCCCC(=O)NO)n2)cc1`, the growth in the test with NCI-H23 lung is -33.3% (active); in the test with NCI-H226 lung it was -8.31% (active); with HOP-62 NSCLC, -20% (active); in the test on NCI-H460 lung, -10.3% (active); with HOP-92 NSCLC, -13.4% (active); in the test with NCI-H522 lung, -7.67% (active). Moreover, the growth in the test with A549/ATCC NSCLC was -2.46% (active); in the test with 786-0 renal it was -13.5% (active); in the test with COLO 205 colon it was -22.6% (active).

For the compound `COc1ccc2cc(-c3nc4ccccc4s3)c(Cl)nc2c1OC`, the growth in the test on NCI-H23 lung is 84.4%; with NCI-H226 lung, 93.9%; in the test on HOP-62 NSCLC, 90.7%; in the test on NCI-H460 lung, 98.4%; in the test on HOP-92 NSCLC it was 85.3%; in the test on NCI-H522 lung it was 101%. Also, the growth with A549/ATCC NSCLC was 110%; in the test with 786-0 renal it was 119%; in the test on COLO 205 colon, 98%.

With `Cc1ccc(NCCN(C)CC(C)O)c2c(=O)c3ccccc3sc12` (stereo unspecified), the growth is 57.4% in the test on NCI-H23 lung; 66.1% with NCI-H226 lung; 48% in the test with HOP-62 NSCLC; 15.6% with NCI-H460 lung; 32.4% in the test with HOP-92 NSCLC; 44.4% in the test with NCI-H522 lung. For the same compound, the growth with A549/ATCC NSCLC is 21.6%; with 786-0 renal it was 40.5%; in the test with COLO 205 colon it was -43.3% (active).
